# Sampled rows, rich in hits. Any-hit rate of the full collection: about 1.4%.
# FadD28 FP inh: blocks FadD28 binding to the bisubstrate probe; AID 588549; fluorescence polarization; inhibition, % at 12.5 µM; 0.22% of 360,000 active; in the data active = inhibition above about 8.5%, passing the limit was not always enough
# BH1578 lux ind: quorum light induction in luxS cqsA deficient V. cholerae; 0.16% of 350,000 active; V. cholerae BH1578 lux reporter, luminescence, 6 h; activation, % at 18.7 µM; in the data active = activation mostly above about 9.7%, no sharp cut-off
# PrPC surface inh: reduces human prion protein on the cell surface; inhibition, % at 13.8 µM; 0.43% of 370,000 active; cell surface PrPC, TR-FRET read-out; in the data active = inhibition above about 24%; note: 0% = median of the test wells and 100% = reference compound wells
# PrP UTR inh: inhibition of PrP 5' UTR reporter expression. cell-based PrP 5' UTR mRNA reporter, plate reader. inhibition, % (test concentration not listed). 0.35% of 340,000 active. AID 488862; in the data active = inhibition above about 52%; note: 0 = median of the neutral control wells
# SSB-PriA inh: inhibitors of Klebsiella pneumoniae PriA binding to SSB C-terminal tail | 0.6% of 430,000 active | inhibition, % at 33 µM | AlphaScreen SSBct-PriA binding, biotinylated peptide; in the data active = inhibition mostly above about 37%, no sharp cut-off; inactive = mostly below about 20%;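 note: plate controls were negative control peptide for no effect and reference peptide for full effect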
# * = called active by the depositor; i = inactive; · = no result shown; ! = not active in a repeat.
SMILES,FadD28 FP inh,BH1578 lux ind,PrPC surface inh,PrP UTR inh,SSB-PriA inh
CCc1ccc(Nc2n[n+](-c3ccccc3)c(-c3c(Cl)cccc3Cl)s2)cc1,-4.3,-0.4,11.6,-12.2,65.6*
COc1ccccc1OCC(=O)Nc1ncc(Cc2ccc(C)cc2)s1,·,·,·,·,4.0
CCOC(=O)[C@]12Cc3ccc(C)cc3[C@H]1N(C1CCCCC1)C(=O)c1cc(OC)ccc12,·,·,35.6*,·,·
COc1ccc(N=Nc2ccc(N)nc2N)cc1,-3.7,-0.5,-11.8,-60.1,10.6
Cc1ccc(-c2nc(C#N)c(N3CCCCC3)o2)cc1,-1.7,-0.3,-8.1,-5.6,86.8*!
CCn1nc(C)cc1C(=O)Nc1cc(C)nn1-c1nc2ccc(F)cc2s1,·,·,·,·,-9.0
Cc1ccc(NC(=O)C(=O)Nc2ccc3c(c2)OCO3)cc1N1CCCC1=O,·,·,·,·,8.0
COc1ccc(-c2cc3ccccc3n2CC(O)Cn2nc(C)cc2C)cc1 (stereo unspecified),-1.1,-1.4,5.3,4.1,47.2*
COc1ccccc1NC(=O)Nc1nnc(CC(=O)Nc2ccccc2)s1,·,·,-4.8,·,·
CCc1cccc(Nc2c([N+](=O)[O-])cc(C(=O)N3CC(=O)Nc4ccccc43)cc2[N+](=O)[O-])c1,0.1,-0.1,-6.8,-9.8,47.7*
COc1cccc2sc3cc(C#Cc4ccccn4)ccc3c(=O)c12,-4.8,i,12.5,-32.9,46.0*
CN1CCN(c2ccc(NC(=O)Oc3ccccc3)cc2)CC1,0.3,i,-5.7,1.2,4.7
O=C(CN1C(=O)c2ccccc2C1=O)Nc1c2c(nn1-c1ccccc1)C[S+](=O)([O-])C2,·,·,·,·,-6.0
CCOc1ccccc1C1C(C#N)=C(N)SC(N)=C1C#N,-6.4,-0.4,46.9*,-30.2,-7.6
O=C(Nc1nnc(-c2cccs2)o1)C1CC(=O)N(c2ccc(F)cc2)C1 (stereo unspecified),·,·,·,·,27.0*!
CC(=O)c1ccc(NC(=O)CO/N=C(\C)c2cccs2)cc1,-3.2,-0.3,4.0,1.8,·
COc1ccc2cc(C(=O)NCc3cc(C)oc3C)[nH]c2c1,·,·,·,·,10.0
COc1ccc2ccccc2c1-c1sc(Nc2ccccc2)n[n+]1-c1ccc(F)cc1,-1.9,2.7,0.3,-8.2,38.9*
COc1ccc(NC(=O)C(=O)NCC2CCN(C3CCCC3)CC2)cc1OC,·,·,·,·,-4.0
CCCCCn1c(NS(=O)(=O)c2ccc(C)cc2)c(S(=O)(=O)c2ccc(C)cc2)c2nc3ccccc3nc21,·,·,·,·,67.0*
Cc1sc2ncnc(SCC(=O)Nc3c(C)n(C)n(-c4ccccc4)c3=O)c2c1C,·,·,·,·,84.0*
COC(=O)n1c(=O)oc2ccccc21,1.3,-0.4,-2.9,-23.2,-15.7
CCCn1nc([N+](=O)[O-])c(C(C#N)c2nc3ccccc3s2)c(Cl)c1=O (stereo unspecified),25.7*,i,-49.7,-5.7,55.0*
S=C(NN=C(c1ccccc1)c1ccccn1)N(Cc1ccccn1)Cc1ccccn1,-1.3,i,13.4,8.9,74.4*
Cc1ccc2sc(N(CCCN(C)C)C(=O)c3ccc(S(=O)(=O)N(C)C4CCCCC4)cc3)nc2c1C,-3.8,-5.6,-11.7,-3.6,40.0*!
SMILES,FadD28 FP inh,BH1578 lux ind,PrPC surface inh,PrP UTR inh,SSB-PriA inh
O=C1CC(c2nc(-c3cccs3)no2)CN1Cc1ccc(C(F)(F)F)cc1 (stereo unspecified),·,·,·,·,-30.0
O=C(NCCn1ccnc1-c1ncccn1)C1c2ccccc2Oc2ccccc21,·,·,·,·,53.0*
CC(C)N=C(NC#N)SCc1ccc(Br)cc1,-0.9,30.1*,13.0,-15.7,1.8
Cn1nc2c(c1NC(=O)C1CCN(S(=O)(=O)c3ccc(F)cc3)CC1)CCC2,·,·,·,·,0.0
COc1cc(C(=O)NC(=S)NNC(=O)c2cnccn2)cc(OC)c1OC,0.4,-0.3,11.7,-21.1,81.8*
O=C(COc1ccccc1F)N1CCC(CSc2ccccn2)CC1,·,·,·,·,14.0
CN(Cc1ccc(C(C)(C)C)cc1)C(=O)C1CCN(C(=O)Nc2ccccc2)CC1,-0.7,-0.3,0.0,-17.7,9.3
COc1cccc(C(=O)Nc2cc(C)nn2-c2nc3c(cnn3-c3cccc(C)c3C)c(=O)[nH]2)c1OC,·,·,·,·,94.0*
CCOc1ccc(N)c(SSc2cc(OCC)ccc2N)c1,-2.8,i,1.8,-8.3,-4.7
O=C(c1ccc(F)cc1)N(CCCn1ccnc1)c1nc2c(F)cccc2s1,·,·,·,·,18.0
CCOC(=O)C[C@H]1C(=O)NCCN1C/C=C\c1ccccc1OC,·,·,·,·,0.0
Cc1ccc(NC(=S)N(C)Cc2cn(C)c3ccccc23)cc1,16.5*,-0.5,3.3,-16.2,18.0
O=C(Cc1csc(NC(=O)Nc2ccc(Cl)cc2)n1)NCCc1c[nH]c2ccccc12,·,·,·,·,52.0*
COc1ccc2nc(SCC(=O)O)nc(C)c2c1,-2.3,15.4*,-2.5,-9.7,-6.7
Oc1c(Cl)cc(Cl)c2cccnc12,-4.0,-0.3,-0.8,-10.1,83.0*!
CN(C(=O)C12CC3CC(CC(C3)C1)C2)C1(C)CCS(=O)(=O)C1 (stereo unspecified),-2.5,-0.2,-4.3,-8.5,-6.0
O=S(=O)(Nc1ccc(-n2cccc2)cc1)c1ccc(Cl)c(Cl)c1,-3.0,i,-1.3,-34.4,-0.8
O=[N+]([O-])c1cccc(N/N=C/c2ccc(N3CCOCC3)cc2)c1,-2.4,-4.8,-12.2,-87.0,·

# High-throughput results deposited in PubChem by several laboratories.
